Measurements as given in PubChem BioAssay AID1159580 (chemical genetic matrix, 2015).
Hit rate of the full screen: of about 5,500 compounds, about 2,000 (36%) were called active. Not shown: some 18% with an inconclusive outcome. Rule as the data show it: active = normalized growth mostly below about 0.91 (no sharp cut-off); inconclusive = no clear call, values can overlap the other calls; inactive = mostly above about 0.92. Some of the results follow.

Experiment: chemical genetic growth profiling, strain panel (AID 1159580);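 also: tested at 20 µM; growth read once vehicle control cultures reached saturation at 30 °C; 1 = growth at the plate median or of vehicle wells; lower values mean less growth of the strain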
Conditions: S. cerevisiae deletion strains, growth OD

Measured: normalized growth

CC1=NN=C(c2ccc(N)cc2)c2cc3c(cc2C1)OCO3
inactive: locus YAL013W, strain DEP1, hits give low values 0.989 | locus YAL040C, strain CLN3, hits give low values 0.968 | locus YCL061C, strain MRC1 (second series), hits give low values 0.991 | locus YDR363W, strain ESC2, hits give low values 0.986 | locus YER002W, strain NOP16, hits give low values 0.967 | locus YMR263W, strain SAP30, hits give low values 0.996 | locus YMR307W, strain GAS1, hits give low values 1 | locus YNL128W, strain TEP1, hits give low values 0.983 | locus YNL153C, strain GIM3, hits give low values 0.957 | locus YNL175C, strain NOP13, hits give low values 0.968 | locus YNL197C, strain WHI3, hits give low values 0.964 | locus YNL224C, strain SQS1, hits give low values 0.989 | locus YOR083W, strain WHI5 (second series), hits give low values 0.936 | locus YPL055C, strain LGE1, hits give low values 0.984

Cc1nnc2n1N=C(c1ccc(CC(C)C)cc1)C(C)S2 (stereo not given)
inactive: locus YAR019C, strain CDC15, hits give low values 0.971 | locus YBL105C, strain PKC1, hits give low values 0.975 | locus YBR135W, strain CKS1, hits give low values 0.964 | locus YBR136W, strain MEC1, hits give low values 0.975 | locus YBR160W, strain CDC28, hits give low values 0.978 | locus YDL017W, strain CDC7, hits give low values 0.982 | locus YDL028C, strain MPS1, hits give low values 0.972 | locus YDL101C, strain DUN1, hits give low values 0.965 | locus YDL108W, strain KIN28, hits give low values 0.97 | locus YDL132W, strain cdc53, hits give low values 0.972 | locus YDL214C, strain PRR2, hits give low values 0.98 | locus YDR052C, strain DBF4, hits give low values 0.977 | locus YDR054C, strain cdc34, hits give low values 0.973 | locus YDR226W, strain ADK1, hits give low values 0.966 | locus YDR477W, strain SNF1, hits give low values 0.975 | locus YER123W, strain YCK3, hits give low values 0.941 | locus YER133W, strain GLC7, hits give low values 0.972 | locus YFL009W, strain cdc4, hits give low values 0.971 | locus YFL029C, strain CAK1, hits give low values 0.971 | locus YFR003C, strain YPI1, hits give low values 0.978 | locus YFR019W, strain FAB1, hits give low values 0.986 | locus YFR028C, strain CDC14, hits give low values 0.969 | locus YGR040W, strain KSS1, hits give low values 0.979 | locus YGR052W, strain FMP48, hits give low values 1.05 | locus YGR092W, strain DBF2, hits give low values 0.971 | locus YHR030C, strain SLT2, hits give low values 1.08 | locus YHR079C, strain IRE1, hits give low values 1.05 | locus YHR082C, strain KSP1, hits give low values 1.05 | locus YHR205W, strain SCH9, hits give low values 0.977 | locus YIL147C, strain SLN1, hits give low values 0.964 | locus YJL095W, strain BCK1, hits give low values 1.06 | locus YJL128C, strain PBS2, hits give low values 0.931 | locus YJL157C, strain FAR1, hits give low values 0.983 | locus YJR016C, strain ILV3, hits give low values 0.98 | locus YJR066W, strain TOR1 (second series), hits give low values 0.971 | locus YJR066W, strain TOR1, hits give low values 1.07 | locus YKL048C, strain ELM1, hits give low values 0.979 | locus YKL067W, strain YNK1, hits give low values 0.98 | locus YKL101W, strain HSL1, hits give low values 0.985 | locus YKL193C, strain SDS22, hits give low values 0.972 | locus YKL203C, strain TOR2, hits give low values 1.04 | locus YLR113W, strain HOG1, hits give low values 0.973 | locus YLR133W, strain CKI1, hits give low values 0.985 | locus YLR403W, strain SFP1, hits give low values 0.965 | locus YML070W, strain DAK1, hits give low values 0.968 | locus YMR001C, strain CDC5, hits give low values 0.974 | locus YMR205C, strain PFK2 (second series), hits give low values 0.986 | locus YMR277W, strain FCP1, hits give low values 0.975 | locus YNL006W, strain LST8, hits give low values 0.986 | locus YNL020C, strain ARK1, hits give low values 0.997 | locus YNL161W, strain CBK1, hits give low values 0.977 | locus YNL183C, strain NPR1, hits give low values 1.05 | locus YNL207W, strain RIO2, hits give low values 0.98 | locus YNL222W, strain SSU72, hits give low values 0.97 | locus YNL307C, strain MCK1 (second series), hits give low values 0.97 | locus YOL078W, strain AVO1, hits give low values 0.977 | locus YOL136C, strain PFK27, hits give low values 0.975 | locus YOR061W, strain CKA2, hits give low values 0.972 | locus YOR119C, strain RIO1, hits give low values 0.982 | locus YOR231W, strain MKK1, hits give low values 1.04 | locus YOR329C, strain SCD5, hits give low values 0.98 | locus YPL031C, strain PHO85, hits give low values 0.983 | locus YPL153C, strain RAD53, hits give low values 0.956 | locus YPL204W, strain HRR25, hits give low values 0.96 | locus YPL209C, strain IPL1, hits give low values 0.98 | locus YPL256C, strain CLN2, hits give low values 1.02 | locus YPR025C, strain CCL1, hits give low values 0.969 | locus YPR106W, strain ISR1, hits give low values 0.979 | locus YPR111W, strain DBF20, hits give low values 0.967 | strain NNK1, hits give low values 0.978 | strain TSCII, hits give low values 0.972
